This note sets out measurements from PubChem BioAssay (NCATS).

Experiment [1] has as its target DNA repair nuclease/redox regulator APEX1 (Homo sapiens) (UniProt P27695). Kind of experiment: qHTS Validation Assay for Inhibitors of the Human Apurinic/apyrimidinic Endonuclease 1 (APE1) (AID 1705; note: potency is the fitted concentration of half-maximal effect;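 for activity change, negative = inhibition: TAMRA fluorescence gain over two minutes as APE1 cuts a quenched THF abasic duplex; % is set by controls: 0 for no effect and ±100 for the full control effect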). The gist of the method: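 Substrate: 50 nM final fluorophore/quencher THF-abasic duplex. Enzyme preincubated with compounds 15 min, RT. Progress derived from fluorescence difference, third minus first kinetic read.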
(Quantitative high-throughput screening tests each substance at several concentrations.)

Experiment [2] in a line: Counterscreen for APE1 Inhibitors: Fluorescent Dye Displacement Validation Assay (AID 1707).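 Note: plate controls were ThO with dsDNA and no compound for no effect and ThO without dsDNA for full effect.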 An outline of the steps: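 Counterscreen flags promiscuous DNA binders: compounds displacing ThO from duplex DNA (abasic THF site, 50 nM) reduce 540 nm emission (480 nm excitation). ThO 250 nM final; Tris-HCl pH 7.5 with NaCl, MgCl2 and Tween-20.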
Experiment [3] addresses Endonuclease 4 (Escherichia coli (strain K12)) (UniProt P0A6C1). As to the kind of experiment: Counterscreen for APE1 Inhibitors: qHTS Validation Assay for Inhibitors of Endonuclease IV (AID 1708). For activity change, negative = inhibition: % is set by controls: 0 for no effect and ±100 for the full control effect. Note: potency is the fitted concentration of half-maximal effect. The gist of the method: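 The reaction buffer contained 50 mM Tris-HCl pH 7.5, 50 mM NaCl, 2 mM MgCl2, 1 mM DTT and 0.01% Tween-20. Incision of a 50 nM fluorophore/quencher THF substrate by 2 nM enzyme was measured kinetically.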
For orientation: The purpose of a counterscreen is to sort out artefacts and off-target activity.

The nature of experiment [4]: qHTS for differential inhibitors of proliferation of Plasmodium falciparum line 7G8 (AID 1815).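 For activity change, negative = inhibition: plate controls were vehicle wells for no effect and reference inhibitor wells for full effect.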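 Note: parasite growth measured after three days of incubation.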 Note: potency is the fitted concentration of half-maximal effect.
The nature of experiment [5]: qHTS for differential inhibitors of proliferation of Plasmodium falciparum line GB4 (AID 1816).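 For activity change, negative = inhibition: 0% = vehicle DMSO and -100% = reference inhibitor.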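 Note: parasite growth measured after 72 h incubation.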 Note: potency is the fitted concentration of half-maximal effect. The settings on record: Potency: Plasmodium falciparum GB4 proliferation inhibition.
Experiment [6] is described as follows: qHTS for differential inhibitors of proliferation of Plasmodium falciparum line 3D7 (AID 1876). Note: potency is the fitted concentration of half-maximal effect.
Experiment [7] in a line: qHTS for differential inhibitors of proliferation of Plasmodium falciparum line D10 (AID 1877).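 For activity change, negative = inhibition: plate controls were vehicle wells for no effect and reference inhibitor wells for full effect.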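 Note: parasites grown with compound for 72 h before DNA staining.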 Note: potency is the fitted concentration of half-maximal effect.
A short description of experiment [8]: qHTS for differential inhibitors of proliferation of Plasmodium falciparum line Dd2 (AID 1882).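 For activity change, negative = inhibition: compound exposure of 72 h on infected erythrocytes; plate controls were DMSO vehicle for no effect and 0.29 µM artemisinin for full effect.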 Note: nearly all actives have a fitted effect of over 65% in size. Note: potency is the fitted concentration of half-maximal effect. As to conditions: Potency: Plasmodium falciparum Dd2 proliferation inhibition. An outline of the steps: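 RBC culture, 0.3% parasitemia / 2.5% Hct final; cpd added by pin tool in DMSO; 72 h, 37 C, 5% CO2; lysis buffer + SYBR Green I, o/n RT dark; FI 485/535; norm. to artemisinin 0.29 uM and DMSO.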

Experiment [9] in a line: qHTS for differential inhibitors of proliferation of Plasmodium falciparum line W2 (AID 1883).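 For activity change, negative = inhibition: 0% = vehicle wells and -100% = control inhibitor wells.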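 Note: parasites grown with compound for 72 h before lysis and staining.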 Note: potency is the fitted concentration of half-maximal effect. As to conditions: Potency: Plasmodium falciparum W2 proliferation inhibition.
Experiment [10] can be described thus: qHTS for differential inhibitors of proliferation of Plasmodium falciparum line HB3 (AID 1886).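 For activity change, negative = inhibition: plate controls were vehicle for no effect and reference inhibitor for full effect.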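 Note: parasites grown with compound for 72 h before SYBR Green readout.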 Note: potency is the fitted concentration of half-maximal effect. The settings on record: Potency: Plasmodium falciparum HB3 proliferation inhibition.
Experiment [11] has as its target Ferritin light chain (Equus caballus) (UniProt P02791). As to the kind of experiment: qHTS Validation Assay for Identification of Novel General Anesthetics (AID 2323). Note: % is set by controls: 0 for no effect and ±100 for the full control effect. The gist of the method: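 Normalized fluorescence response, scaled between free 1-AMA and 1-AMA/apoferritin complex, fitted to a four-parameter Hill equation for concentration-effect values. Binding mix: 10 uM horse-spleen apoferritin, 50% saturated 1-AMA in PBS; read 380/535 nm after 10 min.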

In experiment [12] the target is RecQ-like DNA helicase BLM (Homo sapiens) (UniProt P54132). Kind of experiment: qHTS Validation Assay for Inhibitors of Bloom's syndrome helicase (BLM) (AID 2364).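 For activity change, negative = inhibition: plate controls were DMSO vehicle for no effect and enzyme-free control for full effect.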 Note: potency is the fitted concentration of half-maximal effect. An outline of the steps: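 Forked 20-bp duplex substrate (200 nM, TAMRA/BHQ-2) plus 2 mM ATP added after 15 min compound preincubation with 50 nM enzyme, pH 8.0, poly(dI-dC) 2.5 ug/ml. Strand separation followed by fluorescence (525/598 nm) over 2 h, normalized to enzyme-free and DMSO controls.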

Experiment [13] deals with ATP-dependent DNA helicase Q1 (Homo sapiens) (UniProt P46063). As to the kind of experiment: qHTS Validation Assay for Inhibitors of RecQ-Like Dna Helicase 1 (RECQ1) (AID 2353).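 Note: plate controls were DMSO vehicle for no effect and enzyme-free control for full effect.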 The gist of the method: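 RECQ1T1 50 nM; forked duplex (20 bp + 30-nt ss tails) 200 nM, ATP 2 mM final; pH 8.0, 2 mM MgCl2, 2.5 ug/ml poly(dI-dC); 15 min compound preincubation; discontinuous kinetic read over 2 h at RT.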

Experiment [14] in a line: qHTS Assay for Lipid Storage Modulators (AID 1519; calls by dose curve; for activity change, negative = inhibition: % is set by controls: 0 for no effect and ±100 for the full control effect). The settings on record: Drosophila S3 cells, BODIPY lipid droplet/cell ratio, laser cytometry, cells loaded with oleic acid; for activity change, negative = inhibition: at 57.5 µM (top of the series). An outline of the steps:
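Cells seeded at 5,000 per well were treated with compounds over a concentration series and loaded with oleic acid (400 uM, as added). Lipid droplet fluorescence (488 nm excitation, 500-530 nm channel) was read by laser-scanning cytometry and normalized to 20 uM Triacsin C.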

A short description of experiment [15]: qHTS Assay for Modulators of Human Peripheral Myelin Protein 22 (PMP22) Expression/Activity (AID 1967; active = well fitted curve in the direction sought with a large enough effect in the signal ratio; the % refers to the signal ratio;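 note: 0% = untreated cells and 100% end not stated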). An outline of the steps:
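Engineered MSC80 cells, Pmp22-promoter green and EF-alpha red luciferase reporters; 24h compound treatment at 37 °C. Concentration-response fits on green, red and ratio signals, each overlap-corrected, with %Activity normalized to untreated wells.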

In experiment [16] the target is alpha-glucosidase (Oryza sativa, rice) (UniProt Q653V4). Kind of experiment: Counterscreen for Glucocerebrosidase Inhibitors: qHTS Assay for Rice alpha-Glucosidase at pH 5.0 (AID 997).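 Note: 0% = full activity with enzyme and -100% = basal without enzyme.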 An outline of the steps: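 Endpoint fluorogenic assay at pH 5.0: compounds (0.7 nM to 77 uM) titrated against 4 nM rice enzyme and 400 uM 4-MU-alpha-glucoside for 20 min at room temperature; NaOH/glycine stop, read ex 365/em 440 nm, Hill-fitted AC50.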

A short description of experiment [17]: Cell Viability - LYMP1-002 - Assay at 24 hr (AID 993). Note: potency is the fitted concentration of half-maximal effect. The gist of the method:
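CellTiter-Glo luminescence (intracellular ATP) after 24 h compound exposure, 37 C, in LYMP1-002 human lymphoblastoid cells; decreased ATP taken as cytotoxicity. AC50 from standard Hill fit of concentration-response curves.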

A short description of experiment [18]: Cell Viability - LYMP1-002 - Assay at 40 hr (AID 994). Note: nearly all actives have a fitted effect of over 60% in size. Note: potency is the fitted concentration of half-maximal effect. The gist of the method: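 qHTS cytotoxicity; 2500 cells/well, 5 hr 37 C settle, compound 40 hr 37 C. CellTiter-Glo, 30 min RT, luminescence (ATP). Concentration-response, Hill fit → AC50. Pos. ctrl tetraoctylammonium bromide.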
A short description of experiment [19]: qHTS Assay for Identification of Small Molecule Inducers of Hypoxia Response (AID 2120; active = well fitted curve in the direction sought with a large enough effect in the signal ratio, with a control signal flat, not every such curve was filed as active; the % refers to the signal ratio; note: 0% is about no effect). An outline of the steps: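 Read-out: CCF4 FRET emission ratio 460nm/530nm (excitation 405nm), converted to %Activity, with AC50 fitted across a compound titration. ME-180 cells carried an HRE-driven beta-lactamase reporter; compound exposure 17 h, 37 degrees C.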
Where [20] appears, read: measured here: cell count channel max response.
[21] abbreviates: measured here: lipid channel max response.

Records with an inconclusive call do not appear. Active and inactive are the calls of the source. Unless noted, calls come from the whole dose curve; as a rule, active = well fitted curve in the direction sought with a large enough effect; inconclusive = small, poorly fitted or top-dose-only effect, or another doubt; inactive = no such curve, though single readings can be large; an effect the other way counts as inactive or inconclusive.

Sequence of Ferritin light chain (Equus caballus) (P02791 2-175 limits assumed): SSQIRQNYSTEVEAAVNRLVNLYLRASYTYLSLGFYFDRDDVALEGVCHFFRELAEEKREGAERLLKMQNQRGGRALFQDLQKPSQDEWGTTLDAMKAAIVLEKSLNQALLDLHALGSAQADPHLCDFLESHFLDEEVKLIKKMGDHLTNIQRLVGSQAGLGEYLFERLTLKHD
Sequence of DNA repair nuclease/redox regulator APEX1 (Homo sapiens) (P27695 whole entry, looked up): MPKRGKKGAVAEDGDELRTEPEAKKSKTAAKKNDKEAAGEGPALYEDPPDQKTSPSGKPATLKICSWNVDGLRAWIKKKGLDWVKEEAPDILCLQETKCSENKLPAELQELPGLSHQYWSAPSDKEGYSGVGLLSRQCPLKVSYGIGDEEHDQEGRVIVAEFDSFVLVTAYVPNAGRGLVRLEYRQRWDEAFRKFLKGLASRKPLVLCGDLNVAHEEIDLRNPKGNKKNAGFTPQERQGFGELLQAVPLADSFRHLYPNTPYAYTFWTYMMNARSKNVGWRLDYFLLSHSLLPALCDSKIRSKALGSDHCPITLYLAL
Sequence of ATP-dependent DNA helicase Q1 (Homo sapiens) (P46063 whole entry, looked up): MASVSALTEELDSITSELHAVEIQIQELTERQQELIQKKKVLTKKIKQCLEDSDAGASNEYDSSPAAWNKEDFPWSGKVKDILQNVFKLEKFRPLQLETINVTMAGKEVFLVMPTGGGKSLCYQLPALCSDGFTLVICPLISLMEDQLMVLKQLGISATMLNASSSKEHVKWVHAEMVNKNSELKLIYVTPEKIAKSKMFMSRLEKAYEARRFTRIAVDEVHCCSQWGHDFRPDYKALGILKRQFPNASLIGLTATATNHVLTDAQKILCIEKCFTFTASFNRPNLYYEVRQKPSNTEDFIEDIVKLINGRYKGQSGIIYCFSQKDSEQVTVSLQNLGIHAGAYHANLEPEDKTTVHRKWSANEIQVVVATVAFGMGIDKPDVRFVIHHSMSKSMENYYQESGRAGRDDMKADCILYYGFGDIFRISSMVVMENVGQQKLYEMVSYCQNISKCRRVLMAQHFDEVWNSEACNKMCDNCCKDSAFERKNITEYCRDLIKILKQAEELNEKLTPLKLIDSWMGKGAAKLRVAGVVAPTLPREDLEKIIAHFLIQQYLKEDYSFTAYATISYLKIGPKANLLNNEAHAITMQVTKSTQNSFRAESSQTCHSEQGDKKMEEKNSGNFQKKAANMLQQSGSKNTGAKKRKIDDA
Sequence of RecQ-like DNA helicase BLM (Homo sapiens) (P54132 whole entry, looked up): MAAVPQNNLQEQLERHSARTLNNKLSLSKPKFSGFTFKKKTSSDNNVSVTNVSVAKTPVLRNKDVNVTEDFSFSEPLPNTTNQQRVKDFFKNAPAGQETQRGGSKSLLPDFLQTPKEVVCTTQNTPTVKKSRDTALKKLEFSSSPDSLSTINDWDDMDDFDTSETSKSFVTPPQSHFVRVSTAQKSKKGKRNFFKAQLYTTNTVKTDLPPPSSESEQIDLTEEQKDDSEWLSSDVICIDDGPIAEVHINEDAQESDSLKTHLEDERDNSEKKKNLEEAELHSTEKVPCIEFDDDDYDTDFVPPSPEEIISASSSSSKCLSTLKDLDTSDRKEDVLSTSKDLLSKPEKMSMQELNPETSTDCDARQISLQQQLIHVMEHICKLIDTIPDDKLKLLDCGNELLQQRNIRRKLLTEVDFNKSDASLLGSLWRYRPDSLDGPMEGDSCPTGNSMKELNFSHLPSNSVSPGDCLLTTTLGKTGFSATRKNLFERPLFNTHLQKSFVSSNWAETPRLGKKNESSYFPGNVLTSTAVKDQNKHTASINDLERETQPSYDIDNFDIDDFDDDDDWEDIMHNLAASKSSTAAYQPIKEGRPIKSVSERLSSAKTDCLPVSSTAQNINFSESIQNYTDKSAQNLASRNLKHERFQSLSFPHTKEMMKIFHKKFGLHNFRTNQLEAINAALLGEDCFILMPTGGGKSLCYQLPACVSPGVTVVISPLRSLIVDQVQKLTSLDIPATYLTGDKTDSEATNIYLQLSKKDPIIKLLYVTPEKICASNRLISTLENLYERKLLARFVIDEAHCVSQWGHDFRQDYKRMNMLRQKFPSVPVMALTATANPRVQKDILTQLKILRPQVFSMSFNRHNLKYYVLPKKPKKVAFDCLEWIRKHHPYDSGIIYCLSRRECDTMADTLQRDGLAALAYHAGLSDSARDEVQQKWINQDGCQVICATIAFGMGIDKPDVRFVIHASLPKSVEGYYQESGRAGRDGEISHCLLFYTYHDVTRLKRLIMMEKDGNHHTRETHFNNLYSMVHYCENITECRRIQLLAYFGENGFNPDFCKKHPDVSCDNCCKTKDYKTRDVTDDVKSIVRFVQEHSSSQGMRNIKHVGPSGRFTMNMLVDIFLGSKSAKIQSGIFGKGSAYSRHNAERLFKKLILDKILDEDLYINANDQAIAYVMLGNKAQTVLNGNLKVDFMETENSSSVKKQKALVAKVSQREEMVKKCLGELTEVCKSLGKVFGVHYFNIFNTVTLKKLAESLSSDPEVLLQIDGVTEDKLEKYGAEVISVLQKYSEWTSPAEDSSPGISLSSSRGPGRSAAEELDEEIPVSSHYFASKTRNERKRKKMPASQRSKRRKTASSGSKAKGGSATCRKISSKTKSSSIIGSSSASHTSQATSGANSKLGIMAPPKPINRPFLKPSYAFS

As to `COc1ccccc1CNCCCCCCNCCCCCCCCNCCCCCCNCc1ccccc1OC`, the Potency result in [1], in experiment [2], in experiment [3] and in experiment [11] was “inactive” each time. Also, the Potency was 1.41 µM (active) in experiment [4]; 2.24 µM (active) in [5]; 0.891 µM (active) in experiment [6]; 2.24 µM (active) in experiment [7]; 4.47 µM (active) in experiment [8]; 1 µM (active) in experiment [9]. The Potency in [10] is 2 µM (active); in experiment [12], 17.8 µM (active).

In the case of `O=c1[nH]c2cc(Cl)c(Cl)cc2[nH]c1=O`, the Potency result in experiment [1], in experiment [2], in experiment [3], in experiment [8], in experiment [11] and in experiment [13] was “inactive” throughout. In addition, the Potency in [6] was 2.51 µM (active); in [9], 3.55 µM (active).

For the compound `CC(C)NC[C@H](O)COc1cccc2[nH]ccc12`, the activity change, negative = inhibition in experiment [14] was 1.59% (inactive). The max response in experiment [14] (setting [20]) and in experiment [14] (setting [21]) was -1.16% each time. For the same compound, the Potency entry in experiment [2], in experiment [11] and in experiment [13] was “inactive” in each case.

With `CCCCCCCCCCCCCCCCCCNC(=O)OCC(COP(=O)([O-])OCC[n+]1ccsc1)OC` (configuration not stated), in [14], the activity change, negative = inhibition was 0.643% (inactive). In addition, the max response in [14] (setting [20]) is -16.2%; in [14] (setting [21]), -15%. Besides, the Potency result in [1], in experiment [2], in [3], in [7], in experiment [8] and in experiment [13] was “inactive” in each case. Besides, the Potency in experiment [5] and in [10] was 11.2 µM (active) throughout. In addition, in experiment [15], the outcome was inactive.

Regarding `CC12C(=O)OC(=O)C1(C)C1CCC2O1` (configuration not stated), the Potency entry in experiment [1], in experiment [2], in experiment [3], in [11] and in [13] was “inactive” each time. For the same compound, the Potency in [4] was 3.98 µM (active); in experiment [5] it was 4.47 µM (active); in [6] it was 3.16 µM (active); in [7], 2.24 µM (active); in experiment [8], 4.47 µM (active); in experiment [9], 2.51 µM (active). The Potency in [10] was 3.98 µM (active).

For `O=C(Nc1cccc(C(=O)Nc2ccc(S(=O)(=O)O)c3cc(S(=O)(=O)O)cc(S(=O)(=O)O)c23)c1)Nc1cccc(C(=O)Nc2ccc(S(=O)(=O)O)c3cc(S(=O)(=O)O)cc(S(=O)(=O)O)c23)c1`, in [16], the compound was classed as inactive. Moreover, the activity change, negative = inhibition in experiment [14] was 2.61% (inactive). Also, the values for the max response in experiment [14] (setting [20]) and in experiment [14] (setting [21]) were -8.67% and -6.27%, respectively. Further, the Potency in experiment [1] is 10 µM (active); in [3], 8.91 µM (active). The Potency result in experiment [2], in experiment [4], in experiment [5], in experiment [6], in [7] and in experiment [8] was “inactive” throughout. Moreover, the Potency result in [9], in experiment [10], in experiment [11] and in experiment [12] was “inactive” each time.

For the compound `COc1cc(OC)c(/C=C2/C(=O)Nc3ccccc32)c(OC)c1`, the activity change, negative = inhibition in experiment [14] is -1.27% (inactive). For the same compound, the max response turned out to be 30.4% in experiment [14] (setting [20]) and 28.6% in experiment [14] (setting [21]). Moreover, the Potency entry in [2], in [7], in [8] and in experiment [13] was “inactive” throughout.

Turning to `O=C1NC(O)=NC1(c1ccccc1)c1ccccc1`, the outcome in experiment [16] was inactive. Moreover, the activity change, negative = inhibition in experiment [14] was 1.6% (inactive). For the same compound, the max response was -13.9% in experiment [14] (setting [20]) and -13.3% in experiment [14] (setting [21]). The Potency entry in experiment [2], in experiment [3], in experiment [4], in experiment [5], in [6] and in [7] was “inactive” each time. Moreover, the Potency entry in [8], in [9], in [10], in experiment [11] and in experiment [13] was “inactive” throughout.

As to `S=c1[nH]c2ccccc2s1`, the Potency entry in experiment [17] and in [18] was “inactive” each time. In addition, in [14], the activity change, negative = inhibition was 12% (inactive). In addition, the max response in [14] (setting [20]) amounted to 14.4%; in experiment [14] (setting [21]) it was 29.5%. The compound was classed as inactive in experiment [19].

With `Nc1ccc([N+](=O)[O-])cc1O`, the Potency result in experiment [17] and in experiment [18] was “inactive” in each case.

With `CC(C)Cc1ccc([C@H](C)C(=O)O)cc1`, the call in [16] was inactive. Besides, the Potency entry in experiment [2], in [4], in experiment [5], in experiment [6], in [7] and in experiment [8] was “inactive” throughout. Besides, the Potency result in experiment [9], in experiment [10], in experiment [11] and in [13] was “inactive” throughout.

Regarding `CCCCCCCCCCCCCCCCCC(=O)O`, the Potency result in experiment [17] and in [18] was “inactive” throughout. For the same compound, the compound was classed as inactive in [19].

Regarding `CN(C)c1ccc(C(=C2C=CC(=[N+](C)C)C=C2)c2ccccc2)cc1`, the results for the Potency in experiment [17] and in experiment [18] were 0.794 µM (active) and 1 µM (active), respectively.
